53 molecules from ChEMBL document CHEMBL4513216, “Probing the Open Global Health Chemical Diversity Library for Multistage-Active Starting Points for Next-Generation Antimalarials” (ACS Infect Dis, 2020) can be followed below.

Structures are written as SMILES. The campaign covered roughly 69,000 compounds. About 8,600 (12%) showed an effect of 50% or more. What follows is part of a selection rich in strong results, with near analogues and random picks from the rest.

The experiment concerns Plasmodium berghei. In words: Screen against P. berghei liver stage (PbLuc), transformed with Luciferase, at 10uM. The experiment is classed as functional, HepG2. The conditions noted are these: tested at 10 uM.
With `Cc1ccc2nccc(C(=O)N3CCOC(CCN(C)C)C3)c2c1` (stereo not drawn), the INHIBITION was 43.9%.

Take `CNc1cncc(C2CCCN2C(=O)Cn2ccnc2C)n1` (stereo not drawn): the INHIBITION turned out to be 2.915%. The same measure for `COc1ccc(OC)c(C2CCN(C(=O)CCc3n[nH]c(N)n3)C2)c1` (stereo not drawn): -24%; for `Cc1nc(C(C)Nc2ncnc3c2CCNCC3)c(C)s1` (stereo not drawn): -10.9%. Under `CC(O)c1cccc(Nc2nc(NCCO)c3ccccc3n2)c1` (stereo not drawn) stands 44.9%; under `Cc1noc([C@@]23CCO[C@@H]2CCN(C(=O)c2sccc2C)C3)n1`, -4.56%. Under `Cc1cccc(N2CCN(CCNC(=O)C(C)n3cncn3)CC2)c1` (stereo not drawn) stands 55.5%; under `Cc1ncsc1CN1CC[C@H]2OCC[C@@]2(C(=O)NC2CC2)C1`, -45.5%; under `CNc1cccc(C2CCCN(C(C)=O)C2)n1` (stereo not drawn), -1.58%. With `COCCn1c(-c2cccc(OC)c2)cnc1NC(=O)NC(C)C`, the INHIBITION came out at 18.4%. The same measure for `O=C(CSc1ccncc1)N1CCC2(CC1)c1ccccc1CC2O` (stereo not drawn): -16.8%; for `CCNc1nc(C)c(C(=O)N2CCN(c3ncccc3C)CC2)s1`: -11.2%; for `CCc1ccc(C(CNC(=O)c2c(C)noc2C)N(C)C)cc1` (stereo not drawn): 58.9%. On to `Cc1ccccc1Cn1cnc2oc(C)c(C(=O)O)c2c1=O`, for which the INHIBITION is 0.348%.

For the molecule `CC(Nc1cccc2c1OCCO2)C(=O)Nc1cccc(C#N)c1` (stereo not drawn), the INHIBITION was determined as 8.12%. Regarding `CC(C)Nc1ccc2nc(C3CCN(C(C)C)CC3)nn2c1`, the INHIBITION is listed as -7.35%. The same measure for `Cn1ccnc1CN1CCC(F)(F)C2(CCN(c3cccnc3)C2)C1` (stereo not drawn): 31.2%; for `CNC(=O)CCNC(=O)c1cc(C)n(-c2cccc(OC)c2)c1C`: 11.2%. Under `Cc1cc(C)cc(Nc2nc(C)cc(=O)n2CC(=O)NC(C)C)c1` stands 34.6%; under `CC1CCN(C(=O)C(C)Oc2ccc3c(c2)OCO3)CC1` (stereo not drawn), -20.5%; under `COc1c(C)cnc(CN(C)C2CCN(C3CCOCC3)CC2)c1C`, 7.24%.

Take `Cc1n[nH]c(C)c1C1COCCN1C(=O)c1ccc(Cl)o1` (stereo not drawn): the INHIBITION worked out at -0.482%. The same measure for `CC1CCN(C(=O)[C@@H]2C[C@H]3OCC[C@H]3N(Cc3ccoc3)C2)CC1`: 59%; for `CN(C)c1ccc(CN2CCN(c3ccc(C#N)cc3)C(=O)C2)cn1`: 18.9%; for `COCCN1CC[C@H]2CN(Cc3ccc(C)s3)C[C@@H]2C1=O`: -75%.

As for `Cn1c(NCC(O)c2ccccc2F)c(C#N)c(=O)n(C)c1=O` (stereo not drawn), the INHIBITION was -5.25%. Under `CN(C)C(=O)c1cc2ncc(C(=O)NC3CCCC3)cc2n1C` stands -71.5%; under `Cc1nn(C)c(C)c1CCC(=O)NCc1cccnc1OC1CCCC1`, 56.6%; under `CSCC(C)(O)CNC(=O)c1ccc(Br)cc1F` (stereo not drawn), -59.2%. In the case of `N[C@H]1CN(C(=O)c2ccc(Cl)cc2F)C[C@@H]1C1CC1`, the INHIBITION is given as 25.7%. Under `CN(CC(O)C(F)(F)F)C(=O)Nc1cccc(C(F)F)c1` (stereo not drawn) stands 40.7%.

For the molecule `CS(=O)(=O)NCC1CCCCN1C(=O)c1ccsc1` (stereo not drawn), the INHIBITION was determined as 59.5%. Regarding `CS(=O)(=O)Nc1cnn(Cc2cccc(Cl)c2)c1`, the INHIBITION is listed as 29.1%. Regarding `Cc1nc2c(c(=O)[nH]1)CN(C(=O)CC[C@@H]1CCCN3CCCC[C@H]13)C2`, the INHIBITION is recorded as -1.85%. Regarding `Cc1cnc2n1CCN(C)C21CCN(C(=O)CC(C)C)CC1`, the INHIBITION is 0.547%. The same measure for `CN1CCCN(c2nc(C3CC3)ns2)CC1`: -31.5%; for `CCN1CCCC1CNCc1cc2cc(OC)ccc2[nH]c1=O` (stereo not drawn): 72.2%; for `CCNc1cc2c(nn1)CCN(C(=O)c1cc(C)n(C3CC3)c1C)C2`: 35.9%. The same measure for `CN(C)CCO[C@H]1CN(C(=O)c2cccs2)[C@@H]2COC[C@H]12`: -19.1%; for `CCn1c(CC2CCN(C(=O)C3CCOC3)CC2)nn(C)c1=O` (stereo not drawn): 56.1%. Under `CN(Cc1cnn(C)c1)C(=O)NCC1CCS(=O)(=O)C1` (stereo not drawn) stands -22.3%; under `CCN1N=C(C(=O)N2CCCC(c3noc(C)n3)C2)CCC1=O` (stereo not drawn), 34.1%; under `CCn1ccnc1CNc1nccc(-c2c(C)nn(C)c2C)n1`, -47.8%. As to `CCN(CC)[C@@H]1CN(C(=O)c2ccc(C#N)cc2)[C@@H]2CCCO[C@H]12`, the INHIBITION is on record as 73.6%.

Regarding `CC(C)Cc1ccc(S(=O)(=O)NCCCN2CCNC(=O)C2)cc1`, the INHIBITION worked out at -20.3%. Under `Cc1ccccc1OCCN1CCCC1CS(N)(=O)=O` (stereo not drawn) stands -55.2%; under `CCc1ncc(CN2CCc3nc4sc(C)cc4c(=O)n3CC2)cn1`, 13%.

In the case of `Cc1ccc(C(NCC(=O)N2CCNC(=O)C2)c2ccccc2)cc1` (stereo not drawn), the INHIBITION was found to be 29.4%. The same measure for `O=C(O)c1cccnc1CN1CCCC1CCc1ccccc1` (stereo not drawn): 51.2%. In the case of `CCN1C[C@@H]2[C@@H](OC)CCN(S(=O)(=O)c3ccccc3F)[C@@H]2C1`, the INHIBITION is reported as 21.6%. The same measure for `c1ccc2sc(N3CCOC(Cn4cccn4)C3)nc2c1` (stereo not drawn): 26.3%; for `CCc1cnc(N)nc1NCCc1ccc(OC)cc1OC`: 58.05%; for `O=C(CCCOc1ccc(F)cc1F)N1CCCC(n2cccn2)C1` (stereo not drawn): 11.4%.
